Hit rate of the full screen: of about 310,000 compounds, about 3,900 (1.3%) were called active.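 Rule for the calls: active = compounds whose thallium flux B-score, printed positive for inhibition, exceeds three library SD while starting fluorescence stays within three; inactive = the rest.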 What follows is part of a selection rich in actives, with near analogues and random picks from the rest.
biological target: Potassium voltage-gated channel subfamily KQT member 1 (Homo sapiens) (UniProt P51787); test: KCNQ1 potassium current blockers – cell-based, thallium flux, high-throughput, primary screen (AID 2642); conditions: CHO-K1 KCNQ1, FluxOR thallium flux fluorescence, at 10 µM; stronger effect = higher value;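 note: channel opened by potassium depolarization with thallium stimulus after 20 min compound exposure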
Sequence (P51787 whole entry, looked up): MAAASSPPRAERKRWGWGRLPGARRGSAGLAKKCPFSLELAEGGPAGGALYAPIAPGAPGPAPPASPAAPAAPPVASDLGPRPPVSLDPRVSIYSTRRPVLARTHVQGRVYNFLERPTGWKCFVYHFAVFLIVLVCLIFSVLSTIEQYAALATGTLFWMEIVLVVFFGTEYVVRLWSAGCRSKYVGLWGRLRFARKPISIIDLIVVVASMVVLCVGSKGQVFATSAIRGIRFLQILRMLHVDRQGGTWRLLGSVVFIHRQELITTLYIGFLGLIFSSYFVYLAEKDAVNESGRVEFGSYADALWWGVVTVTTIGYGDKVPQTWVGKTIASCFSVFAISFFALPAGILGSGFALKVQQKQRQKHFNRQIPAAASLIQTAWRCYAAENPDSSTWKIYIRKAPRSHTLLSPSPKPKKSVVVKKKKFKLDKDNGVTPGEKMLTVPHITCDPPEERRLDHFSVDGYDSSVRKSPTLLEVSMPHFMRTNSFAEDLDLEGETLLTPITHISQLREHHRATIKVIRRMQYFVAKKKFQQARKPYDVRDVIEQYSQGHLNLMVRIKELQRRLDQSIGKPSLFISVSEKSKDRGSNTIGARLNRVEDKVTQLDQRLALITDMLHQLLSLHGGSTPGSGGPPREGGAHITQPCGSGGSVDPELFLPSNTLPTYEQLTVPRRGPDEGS

Row | Structure (SMILES) | B-score
1 | COc1ccc(S(=O)(=O)N2CCOCC2)cc1NC(=O)COc1ccccc1 | inactive
2 | Cc1ccc2nc(-c3ccncc3)cc(C(=O)Nc3ccc(OC(F)F)cc3)c2c1 | inactive
3 | Cc1ccc(NC(=O)CC(=O)Nc2ccc(C)cc2)cc1 | inactive
4 | CC1CCN(C(=S)NC(=O)c2ccccc2Br)CC1 | inactive
5 | Clc1ccc(C2[C@H]3CN(CC4CCCCC4)[C@H](c4ccccc4)C34CC2(c2cccnc2)C4)cn1 (stereo partly drawn) | inactive
6 | CC(=O)N/N=C/c1cc2c(cc1[N+](=O)[O-])OCO2 | inactive
7 | COc1cc(/C=C2\CCCc3c2nc2ccccc2c3C(=O)O)cc(Cl)c1O | inactive
8 | COCCSc1nnc(NC(=O)c2cc(OC)c(OC)cc2[N+](=O)[O-])s1 | inactive
9 | COc1ccccc1C1CC(=O)n2c(nc(-c3ccccc3)c2-c2ccccc2)S1 (stereo not drawn) | 7 (active)
10 | CS(=O)(=O)c1ccc(Cl)c(NC(=O)COC(=O)c2cccc(S(=O)(=O)N3CCCC3)c2)c1 | inactive
11 | CCC(C)(C)NC(=O)/C=C/c1cc(OC)c(OC)c(S(=O)(=O)N2CCc3ccccc32)c1 | inactive
12 | N#Cc1ccc(C(=O)Nc2nc(-c3cccs3)c(C(=O)C(F)(F)F)s2)cc1 | inactive
13 | Oc1c(Br)cccc1/C=N/Nc1c(F)c(F)c(F)c(F)c1F | 7 (active)
14 | CC(C)(C)NS(=O)(=O)c1ccc(NC(=O)C2CCCO2)cc1 (stereo not drawn) | inactive
15 | O=C(Nc1ncc([N+](=O)[O-])s1)C1COc2ccccc2O1 (stereo not drawn) | inactive
16 | CC1CCN(CCC(=O)Nc2ccccc2)CC1 | inactive
17 | CC(C)OC(=O)C(C#N)c1nc2ccccc2nc1N1CCN(Cc2ccccc2)CC1 (stereo not drawn) | 7 (active)
18 | Cc1cc(C)cc(N(CC(=O)NCC2CCCO2)S(=O)(=O)c2c(C)noc2C)c1 (stereo not drawn) | inactive
19 | CC(=O)N/N=C(\C)c1ccc(Br)cc1Br | inactive
20 | O=C1N(c2ccccc2)C(=Nc2ccccc2)SC12CC2 | inactive
21 | OC(COc1cccc2ccccc12)CN1CCN(c2ccccn2)CC1 (stereo not drawn) | inactive
22 | O=C1CCC(=O)N1c1ccc(NCCc2ccccc2F)c([N+](=O)[O-])c1 | inactive

Row | Structure (SMILES) | B-score
23 | COc1ccc(C(CNC(=O)c2ccc(S(=O)(=O)Nc3ccccc3C)cc2)N2CCOCC2)cc1 (stereo not drawn) | inactive
24 | CCOC(=O)C1(Cc2ccccc2C(F)(F)F)CCN(C(=O)c2cc(C)n(C)n2)CC1 | inactive
25 | COc1ccc(Nc2ncnc3ccc(Br)cc23)c(OC)c1 | inactive
26 | CCc1ccc(-c2cc(C(=O)NCc3ccco3)c3ccccc3n2)s1 | 6 (active)
27 | Nc1cc(OC(=O)c2ccccc2Br)nn1S(=O)(=O)c1ccccc1 | inactive
28 | COc1ccccc1NC(=O)C[n+]1ccccc1 | inactive
29 | CC1CCC(N2CC(=O)N(Cc3ccc4c(c3)OCO4)C(c3ccc(F)cc3)C2=O)CC1 (stereo not drawn) | 6 (active)
30 | CCC(C)N1C(=O)S/C(=C/c2ccc(Sc3nc4ccccc4[nH]3)o2)C1=O (stereo not drawn) | 13 (active)
31 | COc1ccc(N2CCN(C(=O)c3cn(C)c4ccc(S(=O)(=O)N5CCOCC5)cc4c3=O)CC2)cc1 | inactive
32 | NS(=O)(=O)c1cc(C(=O)NCCOc2ccccc2)c(Cl)cc1Cl | inactive
33 | Cc1nc(Nc2ccccc2F)c2nnn(Cc3ccccc3Cl)c2n1 | inactive
34 | COc1ccc(/C=C/C(=O)Nc2ccc(C34CC5CC(CC(O)(C5)C3)C4)cc2)cc1OC | inactive
35 | Cc1ccc(-c2nn(-c3ccccc3)cc2/C=N/NC(=O)c2ccc3c(c2)OCO3)cc1 | 6 (active)
36 | Cc1cc(C)nc(S/C=C/C(=O)c2ccccc2)n1 | inactive
37 | N#Cc1c(-c2ccccc2)nc(SCc2ccc([N+](=O)[O-])cc2)[nH]c1=O | inactive
38 | O=S(=O)(c1ccccc1)c1nc(Cc2ccccc2)oc1N1CCOCC1 | inactive
39 | Cc1ccc(C(=O)c2c(NC(=O)c3ccncc3)sc3c2CCCC3)cc1 | inactive
40 | COC(=O)CNC(=O)c1cc(-c2ccncc2)nc2ccccc12 | inactive
41 | Cc1nc(-c2ccc(Cl)cc2)sc1C1(C)CC(c2ccc(Br)cc2)=NO1 (stereo not drawn) | inactive
42 | CC1=C(C)CC(C(=O)NNC(=O)c2ccccc2O)C(C(=O)O)C1 (stereo not drawn) | inactive
43 | NC(=O)C1CCN(C(=O)c2ccc3c(=O)n(Cc4cccc(Br)c4)c(=S)[nH]c3c2)CC1 | inactive
44 | Cc1ccc(CS(=O)Cc2ccc(C(=O)N3CCOCC3)o2)cc1 (stereo not drawn) | inactive

Row | Structure (SMILES) | B-score
45 | O=C(NC1CC1)C1=C[C@H](c2c[nH]c3ccccc23)C[C@H](OCc2ccc(CO)cc2)O1 | inactive
46 | Cc1cc(C(C)(C)C)oc1C(=O)N(CC(=O)NC1CCCC1)Cc1ccc(Cl)cc1 | inactive
47 | CN1CCN(C2=NCCO2)CC1 | inactive
48 | CCCCCCOc1ccc(OC(=O)c2cccnc2)cc1 | inactive
49 | O=C(OCC(=O)N(CCc1ccccc1)Cc1ccccc1)c1ccccc1[N+](=O)[O-] | 6 (active)
50 | O=C(NNC(=S)NC(=O)c1cn(-c2ccccc2)nc1-c1ccccc1)c1ccncc1 | 6 (active)
51 | Cc1cc(Br)ccc1NC(=O)c1sc2ncn(CC(=O)N3CCN(c4ccccn4)CC3)c(=O)c2c1C | inactive
52 | CN(CCOc1ccc(Br)cc1)CC(=O)Nc1cccc(S(=O)(=O)NC2=NCCC2)c1 | inactive
53 | COc1cccc(C(O)c2nc3ccccc3n2C)c1 (stereo not drawn) | inactive
54 | O=[N+]([O-])c1cccc(Nc2c3ccccc3nc3ccccc23)c1 | 8 (active)
55 | Fc1ccc(/C=N/n2c(COc3ccccc3)n[nH]c2=S)cc1 | inactive
56 | C=CCOC(=O)C1=C(C)NC(SCC(=O)OCC)=C(C#N)C1c1ccc(C)cc1 (stereo not drawn) | 6 (active)
57 | CN(C)CCN(C(=O)C1CCCCC1)c1nc2cc3c(cc2s1)OCO3 | inactive
58 | COCCOC1CCN(C(=O)c2ccc(OC)c(OC3CCN(C(C)C)CC3)c2)CC1 | inactive
59 | Cc1nc(-c2ccc(F)cc2)c(CC(=O)Nc2cccc(S(=O)(=O)N3CCOCC3)c2)s1 | inactive
60 | O=C(CCC1CCCCC1)Nc1cc(C(F)(F)F)ccc1N1CCOCC1 | inactive
61 | CCOC(=O)N1CCN(CCC(=O)Nc2ccccc2)CC1 | inactive
62 | COc1cc(C(C(=O)NC2CCCC2)N(Cc2ccccc2)C(=O)c2snc(C(N)=O)c2N)ccc1O (stereo not drawn) | inactive
63 | COc1cccc(NC(=O)[C@H](Cc2c[nH]c3ccccc23)NC(=O)[C@@H]2Cc3ccccc3CN2)c1 | inactive
64 | CCC(C)Sc1nnc(-c2c[nH]c3ccccc23)n1CCOC (stereo not drawn) | inactive
65 | Cc1cn(C)c(=O)n(C)c1=O | inactive
66 | CCOC(=O)c1nnn(-c2nonc2-n2cccc2)c1CN1CCC(C(=O)OCC)CC1 | inactive

Row | Structure (SMILES) | B-score
67 | CCOC(=O)C1=C(C)Nc2sc(C(=O)c3ccc(Br)cc3)c(N)c2C1c1ccc(C(=O)OC)cc1 (stereo not drawn) | 8 (active)
68 | Cc1occc(=O)c1OCc1ccc(F)cc1 | inactive
69 | Clc1ccccc1CSc1nnc(-c2ccco2)c(-c2ccco2)n1 | 11 (active)
70 | N#CC1=C(SCc2ccccc2)NC(=O)C(C#N)C12CCCC2 (stereo not drawn) | inactive
71 | Cc1nnc(-c2ccc(Oc3ccc(C)c(C)c3)c([N+](=O)[O-])c2)o1 | inactive
72 | CC1(C)Cc2c(cnn2-c2cccc(F)c2)C(NC(=O)c2cc[n+]([O-])cc2)C1 (stereo not drawn) | inactive
73 | O=S(=O)(Nc1ccccc1Br)c1cccs1 | inactive
74 | Cc1cc(=O)oc2c3c(cc(OCC(=O)NCCC(=O)N[C@@H](C)C(=O)O)c12)OC(C)(C)CC3 | inactive
75 | C#CCCOC(=O)N1C2=NC(C(=O)OC)=C(C(=O)OC)[C@@H]3N(C)c4ccc(OC)cc4[C@]23C[C@H]1C(=O)OC | inactive
76 | Cc1ccc(Cl)cc1NC(=O)C1CCCN(c2cnccn2)C1 (stereo not drawn) | inactive
77 | N#Cc1c(-c2ccccc2)c(-c2ccccc2)n[nH]c1=O | inactive
78 | CCOC(=O)CSC1=C(C#N)C(c2sccc2C)CC(=O)N1 (stereo not drawn) | inactive
79 | O=C(NCCN1CCOCC1)c1ccc(/C=C2\Sc3ccccc3N(Cc3ccc(F)cc3)C2=O)cc1 | 10 (active)
80 | CCCOc1cccc(C(=O)Nc2ccccc2C(=O)N2CCN(C)CC2)c1 | inactive
81 | CC(C)C[C@H](NC(=O)N1CCn2c1nc1ccccc12)C(=O)NC1CC1 | inactive
82 | CCN1/C(=C\c2ccc3ccccc3[n+]2CC)Sc2cc(C)ccc21 | 15 (active)
83 | O=C(Nc1ccccc1)Nc1ccccc1C(=O)NCc1ccco1 | inactive
84 | CCc1nnc(NC(=O)CSc2nnc(-c3ccncc3)n2Cc2ccccc2)s1 | inactive
85 | Cc1nn(C)cc1N1C(=O)c2cccc3c(N)ccc(c23)C1=O | 22 (active)
86 | CCC(CC)C(=O)N1CCN(c2cccc(C)c2C)CC1 | inactive
87 | O=C(Nc1ccccc1N1CCCC1)c1ccc2ccccc2c1 | inactive
88 | Cc1cccc(-c2nc3ccc(C(=O)NCCN4CCN(C)CC4)cc3nc2-c2cccc(C)c2)c1 | 7 (active)

Row | Structure (SMILES) | B-score
89 | CCC1C=C(c2ccccc2)C=CN=C1N(CC)CC (stereo not drawn) | inactive
90 | O=C1c2ccccc2C(=O)c2c1cccc2N1CCN(Cc2ccccc2)CC1 | 6 (active)
91 | CC1=NN(C(C)C)C(=O)C1 | inactive
92 | Cc1ccc(NC(=S)NC(NC(=O)Cc2cccc3ccccc23)C(Cl)(Cl)Cl)cc1 (stereo not drawn) | inactive
93 | CCOc1ccc(CCNC(=O)COC(=O)CCS(=O)(=O)c2ccc(C)cc2)cc1OCC | inactive
94 | C/C(=N\NC(=S)NC1CCCCC1)c1ccc(C)o1 | inactive
95 | COc1ccc(/C=C(/NC(=O)c2ccc(C)cc2)c2nc3ccccc3[nH]2)cc1OC | inactive
96 | COC(=O)c1ccc(NCC(=O)c2ccccc2)cc1 | inactive
97 | O=C(O)CCC(=O)NCc1ccc2[nH]c3c(c2c1)CCCC3 | inactive
98 | COc1ccc(Cl)cc1NC(=O)NC(C)C(C)(C)C (stereo not drawn) | inactive
99 | CN1C(=O)c2cccc3c(N)ccc(c23)C1=O | inactive
100 | COc1cccc(/C=N/Nc2ncc(C(F)(F)F)cc2Cl)c1O | inactive
101 | COc1cnn(-c2ccc([N+](=O)[O-])cc2)c(=O)c1Cl | inactive
102 | Cn1nc(C(F)(F)F)cc1C(=O)O | inactive
103 | Cc1ccc(CNC(=O)CSc2nnc3c(n2)[nH]c2ccc(F)cc23)cc1 | inactive
104 | O=C(CNS(=O)(=O)c1ccccc1)N1CCN(C(=O)c2ccco2)CC1 | inactive
105 | Oc1ccc2ccc3cccc[n+]3c2c1 | 30 (active)
106 | CC(=O)c1cc2c(cc1NC(=O)Cn1nc(-c3ccc(F)cc3)ccc1=O)OCO2 | inactive
107 | CCOC(=O)C1CCN(C(=O)C2(NC(=O)Nc3cccc(F)c3)CCCCC2)CC1 | inactive
108 | COc1cccc(CNCCc2c[nH]c3ccccc23)c1OCc1ccccc1F | 8 (active)

— PubChem BioAssay AID2642 (Johns Hopkins Ion Channel Center, 2010)
